Bioassay records as filed in PubChem.
Most compounds without a hit are left out; they make up all but 2.4% or so of the library.
AmpC inh no det: Promiscuous and Specific Inhibitors of AmpC Beta-Lactamase (assay without detergent). P00811. AmpC nitrocefin hydrolysis, absorbance 480 nm, no detergent. Potency, µM (top dose mostly 28.7 µM). 1.8% of 71,000 active. AID 585, 2007
Target sequence (P00811 whole entry, looked up): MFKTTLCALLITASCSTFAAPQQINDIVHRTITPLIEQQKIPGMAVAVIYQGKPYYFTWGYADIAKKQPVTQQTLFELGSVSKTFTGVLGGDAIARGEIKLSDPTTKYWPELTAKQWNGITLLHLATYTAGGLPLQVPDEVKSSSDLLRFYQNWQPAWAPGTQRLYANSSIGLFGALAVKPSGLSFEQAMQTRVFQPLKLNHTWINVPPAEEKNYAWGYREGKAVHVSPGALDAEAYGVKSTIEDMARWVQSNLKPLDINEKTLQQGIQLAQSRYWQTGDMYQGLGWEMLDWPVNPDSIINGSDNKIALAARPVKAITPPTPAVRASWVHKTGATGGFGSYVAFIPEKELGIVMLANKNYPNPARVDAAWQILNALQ
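AmpC, 20 mM phosphate pH 7.0; 15 min cpd preinc, RT; start with nitrocefin (800 uM stock); A480 kinetic read, 20 s intervals, 4 min. No-enzyme wells = negative control.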
SmPrx2 inh: Schistosoma Mansoni Peroxiredoxins (Prx2); Schistosoma mansoni peroxiredoxin 2 (Prx2); S. mansoni Prx2 activity coupled to TGR/GSH (TGR is thioredoxin glutathione reductase), NADPH fluorescence loss, qHTS; Potency, µM; 0.07% of 65,000 active; AID 448, 2006
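Enzyme mix: 100 uM NADPH, 25 nM TGR, 700 uM GSH, 50 nM Prx2 in 100 mM phosphate pH 7.4, 10 mM EDTA, 0.01% Tween-20. 15 min RT with compound; NADPH/GSH added, H2O2 starts reaction; NADPH fluorescence read 8 min.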
LT uptake inh: qHTS Assay for Anthrax Lethal Toxin Internalization; AID 912, 2007; Potency, µM (top dose mostly 40 µM), hits mostly inhibitors; Cells, anthrax lethal toxin internalization, FRET ratio (460/530); 0.67% of 70,000 active; also: nearly all actives have a fitted effect of over 50% in size
AmpC inh det: Promiscuous and Specific Inhibitors of AmpC Beta-Lactamase (assay with detergent). P00811. purified AmpC, nitrocefin hydrolysis with detergent. Potency, µM (series often up to 28.7 µM). 0.09% of 71,000 active. AID 584, 2007; active = well fitted curve in the direction sought with a large enough effect; inconclusive = small, poorly fitted or top-dose-only effect
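E. coli AmpC (5.3 nM) in 20 mM phosphate pH 7.0 with 0.01% Triton X-100, preincubated 15 min RT with compound; nitrocefin (2 uL of 800 uM stock) hydrolysis followed by 480 nm absorbance every 20 s over 4 min.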
Numbers stand for hits; . = inactive; ? = inconclusive; / = not tested or not shown; ! = not confirmed by another sample; [ ] = another dose, or the depositor's remark. Unless noted, calls follow the shape of the full dose curve.

SMILES	AmpC inh no det	SmPrx2 inh	LT uptake inh	AmpC inh det
Cc1nn(-c2ccccc2)c2nc(N)c(C#N)c(-c3ccc(F)cc3)c12	.	/	5.01µM	.
CC(C)OC(=O)c1nnc(Cc2ccc(F)cc2)o1	.	.	.	.
N=c1ccn2c(n1)O[C@@H]1[C@@H](O)[C@H](CO)O[C@H]12	.	.	.	.
C[C@@]12CC[C@@H]3[C@@H](CC[C@H]4C[C@@H](O)CC[C@]43C)[C@H]1CC[C@@H]2c1cc(C(F)(F)F)n[nH]1	.[5.75 µM]	.	?	.[5.75 µM]
COc1ccccc1OCCCCNC(C)(C)C	.	.	.	.
CC1CCN(c2nnc(N3CCC(C)CC3)c3ccccc23)CC1	3.16µM[single pt active]	.	.	.
CCc1ccc(-n2c(O)cnc2Nc2nc(C)cc(C)n2)cc1	4µM[single pt active]	.	.	.
Cc1c(C(=O)Nc2ccncc2)sc2nc(-c3ccccc3)cn12	.	.	.	.
CC(NC(=O)c1noc2c1CCCCC2)c1ccccc1 (stereo not given)	4µM[single pt active]	.	.	.
CCCCCCCC/C=C\CCCCCCCC(=O)NCCc1ccc(O)c(O)c1	10µM	.	?	.
O=C(Nc1c2c(nn1-c1ccc(F)cc1)CSC2)c1ccc(S(=O)(=O)N2CCOCC2)cc1	.	.	.	.
Cc1cccc(CNc2ccnc(-c3ccoc3)n2)c1	.	.	.	.
O=C(CSc1nnc(-c2cccnc2)n1Cc1ccco1)N1c2ccccc2Sc2ccccc21	.	.	15.8µM	.
CCc1ccc(C2C(C#N)=C(N)SC(N)=C2C#N)cc1	.	/	12.6µM	.
Cn1c(=O)c2cc(S(=O)(=O)NC(Cc3ccccc3)C(=O)NCc3ccco3)ccc2n(C)c1=O (stereo not given)	4µM[single pt active]	.	.	.
Cc1ccc(S(=O)(=O)Nc2ccc3nc(N)sc3c2)cc1	10µM	.	.	.
COc1ccc2oc(-c3ccccc3)c(OC)c(=O)c2c1	.	.	.	.
C[C@@H]1O[C@@H](O[C@H]2C[C@@H](O)[C@]3(CO)[C@@H]4[C@@H](O)C[C@]5(C)[C@H]([C@@H]6COC(=O)C6)CC[C@@]5(O)[C@H]4CC[C@@]3(O)C2)[C@H](O)[C@H](O)[C@@H]1O	.	.	?	.
Cc1nc2ccc(S(=O)(=O)NC(C(=O)NCc3ccco3)C(C)C)cc2s1 (stereo not given)	4µM[single pt active]	.	.	.
O=C(CSc1nnc(Cc2cc(=O)[nH]c(=O)[nH]2)n1-c1ccc(F)cc1)NC1CCCC1	3.98µM[single pt active]	.	.	.
Cc1ccccc1NC(=O)c1ocnc1C	4µM[single pt active]	.	.	.
CC(=O)OCC1OC(C#Cc2ccc(Cl)cc2)C=CC1OC(C)=O (stereo not given)	/	/	.[8 µM]	/
COC(=O)CNC(=O)[C@@]1(C)C=C[C@@H](Cc2ccccc2)N1C(C)=O	.	/	?	.
CCN1CCCC1Cn1c(-c2ccccc2)nc2c(N3CCOCC3)nc(C)nc21 (stereo not given)	.	/	.	.
Cc1cc(Cc2c(C)c(C)c(Cc3cc(C)cc(C(C)(C)C)c3O)c(C)c2C)c(O)c(C(C)(C)C)c1	.[5.75 µM]	.	.[8 µM]	.[5.75 µM]
SMILES	AmpC inh no det	SmPrx2 inh	LT uptake inh	AmpC inh det
COc1cccc(-c2ccc3ncnc(N(C)C)c3c2)c1	6.31µM	.	?	10µM
CC1(C)OC(C(O)(c2cccc3c2oc2ccccc23)c2cccc3c2oc2ccccc23)C(C(O)(c2cccc3c2oc2ccccc23)c2cccc3c2oc2ccccc23)O1 (stereo not given)	/	/	.[8 µM]	/
COc1ccc(-n2cnc3c(sc4nccc(N(C)C)c43)c2=O)cc1	.	.	/	.
O=C(Cn1ncc2c1-c1ccccc1OC2)N(Cc1ccco1)C1CCCCC1	.	.	.	.
O=C(c1cccs1)N1CCN(CCc2ccccc2)CC1	.	.	.	.
CCCc1cc2c(n1Cc1ccc(OC)cc1)C(C)C1CN(C(=O)c3ccccc3)C(C)(C(=O)OC)C21 (stereo not given)	.	.	.	.
CC1CCCCC1NC(=O)CC1Oc2ccccc2NC1=O (stereo not given)	4µM[single pt active]	.	.	.
COc1ccc(NC(=O)c2ccc(-c3ccc(-c4noc(C)n4)cc3C)cc2)cc1N1CCN(C)CC1	.	.	?	.
O=C(c1ccco1)N1CCN(c2ncccn2)CC1	4µM[single pt active]	.	.	.
O=C(CCl)c1ccc(Cl)cc1Cl	.	/	5µM	.
Cc1onc(-c2c(Cl)cccc2Cl)c1C(=O)N[C@H]1C(=O)N2[C@H]1SC(C)(C)[C@H]2C(=O)O	0.00158µM	.	.[3.58 µM]	0.00251µM
CC1(C)S[C@@H]2[C@H](NC(=O)C3(N)CCCCC3)C(=O)N2[C@@H]1C(=O)O	0.01µM	.	.[8 µM]	0.01µM
Cc1nc2ccccc2c2oc(C(=O)N3CCN(C(=O)c4ccco4)CC3)cc12	.	.	.	.
NC(=O)CN1CCN(C(=O)Nc2ccccc2)CC1	3.98µM[single pt active]	.	.	.
COc1ccc(-c2cc(C(F)(F)F)nc(N3CCN(c4ccccc4)CC3)n2)cc1OC	.	.	.	.
Cc1ccccc1OC[C@H](O)CO	.	.	.[3.58 µM]	.
Cc1c(C(=O)Nc2ccc3c(c2)OCCO3)sc2nc(-c3ccccc3)cn12	.	.	10µM	.
Cc1cc(Cc2cc(C)cc(C(C)(C)C)c2O)c(O)c(Cc2cc(C)cc(C(C)(C)C)c2O)c1	.[5.75 µM]	.	3.16µM	.[5.75 µM]
CCNc1sc(C(=O)c2cccs2)c(N)c1-c1nc2ccccc2s1	0.02µM	.	?	.
COc1cccc(Cn2c(C3CC3)nc3ccc(NC(=O)c4ccco4)cc3c2=O)c1	.	.	13µM	.
COc1ccc(OC)c(NC2c3ccccc3C(=O)N2Cc2ccc3c(c2)OCO3)c1 (stereo not given)	3.98µM[single pt active]	.	?	.
CC(C)CN1CC2(CCN(C(=O)c3csnn3)CC2)C1	.	.	.	.
CSc1ncnc2nc[nH]c12	.	.	.	.
CCC(C)N(CCNC(=O)CC1Oc2ccc(C)cc2NC1=O)C1CCCCC1 (stereo not given)	.	.	?	.
COc1ccc(C2CC(=O)N3CN(c4ccc(C)c(Cl)c4)CSC3=C2C#N)cc1 (stereo not given)	2.51µM[single pt active]	/	.	.
SMILES	AmpC inh no det	SmPrx2 inh	LT uptake inh	AmpC inh det
Cc1ccc2c(c1)NC(=O)C(CC(=O)NCc1ccc(F)cc1)O2 (stereo not given)	?	.	.	.
COc1ccc(OC)c(C2CC(=O)c3c([nH]c(C(=O)OC(C)C)c3C)C2)c1 (stereo not given)	2.5µM[single pt active]	.	?	.
COC(=O)c1cc(NC2c3ccccc3C(=O)N2c2cccnc2)cc(C(=O)OC)c1 (stereo not given)	3.98µM[single pt active]	.	.	.
Cc1ccc(S(=O)(=O)NCc2ccncc2)cc1	.	.	.	.
Cc1cc(C)nc(SCC(=O)c2ccc(O)cc2O)n1	4µM[single pt active]	.	.	.
NC(=O)c1cn(-c2ccccc2)nc1-c1cccnc1	.	.	.	.
COc1cccc(C2=NOC(C(=O)N3CCN(C(=O)c4ccco4)CC3)C2)c1 (stereo not given)	2.5µM[single pt active]	.	.	.
CC(=O)OC[C@@H]1O[C@H](C/C=N\OCC[C@H]2C=C[C@H](OC(C)=O)[C@@H](COC(C)=O)O2)C=C[C@@H]1OC(C)=O	/	/	.[8 µM]	/
COc1ccc(NC(=O)c2ccc(-c3ccc(-c4noc(C)n4)cc3C)cc2)cc1OCCN(C)C	.	.	15.8µM	.
c1csc(CNc2nc(-c3ccc4c(c3)OCO4)nc3ccccc23)c1	.	.	?	.
